PubChem BioAssay (NCATS)
Inconclusive results are not listed. A call without a number means that no potency is given here. Activity calls are given as the source filed them. The call rests on the fitted dose curve; in most records, active means well fitted inhibition curve with a large enough effect; inconclusive means small, poorly fitted or top-dose-only effect; inactive means flat fitted curve, though single readings scatter.

Molecular target: Calcium and integrin-binding protein 1 (Homo sapiens) (UniProt Q99828)
Assay: Primary qHTS for Identification of Calcium Integrin Binding Protein 1 (CIB1) Competitor (AID 1508620);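 further: GST tagged CIB1 binding a fluorescein labelled alphaIIb integrin peptide tracer; top concentration of the series differs between compounds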
Conditions: CIB1-GST / FITC-alphaIIb peptide fluorescence polarization; series mostly up to 114 µM
How it was run: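 Fluorescence polarization competition: CIB1-GST (1 uM final) preincubated with compound 15 min at room temperature, then FITC-labeled alphaIIb peptide (100 nM final) added for another 15 min. Polarization read at Ex 480/Em 540.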

Calcium and integrin-binding protein 1 (Homo sapiens), sequence (Q99828 whole entry, looked up): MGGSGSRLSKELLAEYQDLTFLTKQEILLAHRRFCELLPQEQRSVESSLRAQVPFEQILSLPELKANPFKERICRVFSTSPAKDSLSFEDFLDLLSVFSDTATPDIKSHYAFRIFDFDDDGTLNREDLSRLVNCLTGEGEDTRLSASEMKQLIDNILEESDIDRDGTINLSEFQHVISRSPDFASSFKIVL

SMILES | Potency
Cc1cccc(CNc2ncnc3ccc(-c4cccc(Cl)c4)cc23)c1 | inactive
FC(F)(F)c1ccccc1-c1nc(NCc2ccc(-c3ccc(Cl)cc3)cc2)c2ccccc2n1 | inactive
O=C(Nc1nnc(-c2ccncc2)s1)Nc1cccc2ccccc12 | inactive
O=c1c2ccccc2nc2sc(Nc3cccc(Br)c3)nn12 | inactive
O=C(Cn1cc(CNC(=O)C2CCCCC2)nn1)Nc1cc(C(F)(F)F)ccc1Cl | inactive
O=C1Nc2ccccc2/C1=C\c1ccc([N+](=O)[O-])cc1 | inactive
O=C1Nc2ccccc2/C1=C/c1cccc(C(=O)O)c1 | inactive
CC(Cc1ccccc1)C(=O)Nc1ccc(Cl)cc1C(=O)O (centres undefined) | inactive
O=C(OCC#CCSc1nnc(-c2cccc3ccccc23)o1)C1CCC1 | inactive
Cc1cc2c(s1)c1cnn(Cc3cc(C(F)(F)F)cc(Cl)c3F)c(=O)c1n2C | inactive
CCC(=O)Nc1ccc(OCc2cc(C3Nc4ccccc4C(=O)N3Cc3ccccc3)ccc2OC)cc1 (centres undefined) | inactive
N#Cc1ccc(-c2ccc(CNc3ccc(N4CCN5CCCCC5C4)cc3)o2)cc1 (centres undefined) | inactive
CN1C(=O)NC(c2ccccc2Cl)C2=C1CCCC2=O (centres undefined) | inactive
Cc1cc2c(s1)c1cnn(Cc3ccc(C(=O)O)cc3)c(=O)c1n2C | inactive
COc1ccc(C2Nc3ccccc3C(=O)N2CCc2ccc(Cl)cc2Cl)cc1COc1ccc(NC(C)=O)cc1 (centres undefined) | inactive
CC(=O)N1CCN(c2ccc(NCc3ccc(-c4cccc(Cl)c4)o3)cc2)CC1 | inactive
NC(=O)C1CCN(c2nc(-c3ccc4ccccc4c3)cs2)CC1 | inactive
O=C(Nc1ccccc1)Nc1nnc(-c2ccncc2)s1 | inactive
Cc1cc(-c2nnc3n2CCCC3)c(C)n1-c1ccccc1 | inactive
Cc1noc(C)c1-c1cccc(-c2nn3c(=O)cc(N4CCNCC4)nc3s2)c1 | inactive

SMILES | Potency
COc1cccc(C2c3c(ncn(-c4ccccc4OC)c3=N)Oc3ccc4ccccc4c32)c1 (centres undefined) | inactive
O=C(Nc1cccc(C(=O)O)c1)Nc1nnc(-c2ccncc2)s1 | inactive
Cc1cc2c(s1)c1cnn(Cc3c(Cl)cccc3Br)c(=O)c1n2C | inactive
Cc1cc(NS(=O)(=O)c2ccc3c(c2)CCC(=O)N3)ccc1F | inactive
COc1ccc(C2Nc3ccccc3C(=O)N2Cc2ccccc2OC)cc1COc1c(C)cc(NC(C)=O)cc1C (centres undefined) | inactive
COc1cc(F)c(S(=O)(=O)N2CCN(S(=O)(=O)c3cccc(NC(C)=O)c3)CC2)c(F)c1 | inactive
O=C1Nc2cccc(Cl)c2/C1=C\c1cc(Cl)c(O)c(Cl)c1 | inactive
O=C(O)c1ccc(O)c2ncc(NCC3CCCN(CCc4ccccc4)C3)cc12 (centres undefined) | inactive
O=C1NC(=O)/C(=C/c2cccn2-c2ccc(P(O)O)cc2)N1 | inactive
Cc1cc(N[S+](=O)([O-])c2cc3c(cc2Cl)NC(=O)CO3)ccc1Br | inactive
O=C(Cc1ccc(Cl)c(Cl)c1)Nc1ccc(S(=O)(=O)NCc2ccco2)cc1 | inactive
Cc1ccc(CNc2ccc(N3CCN(C)CC3)cc2)cc1 | inactive
CN(C)c1ccc2c(=O)n3nc(Nc4ccc5c(c4)CCC5)sc3nc2c1 | inactive
COC(=O)c1cccc(-c2noc(-c3ccccc3F)n2)c1 | inactive
C/C(=C\c1ccc2c(c1)OCCO2)C1Nc2cccc3cccc(c23)N1 | inactive
Clc1cccc(CSc2nc3ncc(Br)cc3[nH]2)c1 | inactive
COc1ccc(C2c3ccc(OCc4ccccc4)cc3Oc3ncn(CCN4CCOCC4)c(=N)c32)cc1OC (centres undefined) | inactive
CN(c1ccccc1)c1ccc(CNc2nn3c(=O)c4ccccc4nc3s2)cc1 | inactive
Cc1ccc(OCCn2c(CCNC(=O)c3cccnc3)nc3ccccc32)cc1 | inactive
